The campaign covered roughly 97,000 compounds. About 520 (0.54%) were called active. The list comes from a sample in which actives are over-represented; it also holds similar structures and randomly drawn compounds. Values without a mark were called inactive.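 How the source made its calls: active means inhibition of 50% or more in the single-concentration screen; inactive means inhibition below 50%.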
The compounds below were run against Serine/threonine-protein kinase PLK1 (Homo sapiens) (UniProt P53350) (assay: Plk1 peptide phosphorylation blockers – biochemical, TR-FRET, primary screen (AID 619;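 further: 0% = DMSO max control and 100% = H-89 dihydrochloride min control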)). Conditions: recombinant PLK1 kinase, at 10 µM, active compounds read high.
Chain of Serine/threonine-protein kinase PLK1 (Homo sapiens) (P53350 whole entry, looked up): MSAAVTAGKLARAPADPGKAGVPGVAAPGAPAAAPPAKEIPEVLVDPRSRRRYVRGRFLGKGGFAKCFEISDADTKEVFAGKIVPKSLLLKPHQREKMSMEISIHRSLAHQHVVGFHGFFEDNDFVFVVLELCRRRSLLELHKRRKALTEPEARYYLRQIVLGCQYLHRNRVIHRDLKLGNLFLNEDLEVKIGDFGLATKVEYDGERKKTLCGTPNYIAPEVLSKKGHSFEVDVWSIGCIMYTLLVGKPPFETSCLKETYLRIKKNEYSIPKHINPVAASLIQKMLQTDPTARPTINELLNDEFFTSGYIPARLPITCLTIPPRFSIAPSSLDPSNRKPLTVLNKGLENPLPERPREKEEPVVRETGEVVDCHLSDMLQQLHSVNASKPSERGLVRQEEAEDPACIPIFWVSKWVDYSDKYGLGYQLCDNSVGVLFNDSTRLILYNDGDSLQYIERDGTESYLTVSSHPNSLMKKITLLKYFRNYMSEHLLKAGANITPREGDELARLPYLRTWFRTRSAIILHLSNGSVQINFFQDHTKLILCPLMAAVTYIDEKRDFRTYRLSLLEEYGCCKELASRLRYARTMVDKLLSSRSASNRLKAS

SMILES	inhibition
COCCCNC(=O)C1CC(=O)N(CCc2ccccc2)C1 (stereo unspecified)	-12.8%
CC1CCN(c2ccc(S(=O)(=O)Nc3cc(C(=O)O)cc(C(=O)O)c3)cc2[N+](=O)[O-])CC1	-8.56%
COc1ccc(-c2nnc(SCC(=O)NC3CCCCC3)o2)cc1OC	-12.8%
C=CCn1c(Cn2nnc3ccccc32)nnc1SCC(=O)N/N=C/c1cc(Br)cc(OC)c1O	-6.54%
O=C(/C=C/c1ccccc1)N/C(=C/c1ccccc1)C(=O)Nc1ccccc1O	-4.44%
Cc1cc(C)c2nc(NC(=O)C3CCCO3)sc2c1 (stereo unspecified)	-2.38%
CN1CCN(c2ccc([N+](=O)[O-])c(Sc3nc4ccccc4[nH]3)c2)CC1	-5.67%
O=C(NCCCN1CCOCC1)c1cc2c(s1)CCC2	12.4%
CN(C)/C=C(\C#N)C(=O)c1cccnc1Oc1ccc(F)cc1F	-4.48%
C=CCn1c(SCc2c(C(=O)OC)sc(N)c2C(=O)OC)nnc1-c1ccc(Cl)cc1	0.32%
COc1ccc(-c2nc(CS(=O)CC(=O)N3CCc4ccccc4C3)c(C)o2)cc1 (stereo unspecified)	-0.36%
Cc1ccc(N2C(=O)S/C(=C/c3cn(C)c4ccccc34)C2=O)cc1	-7.68%
Cn1c(=O)[nH]c(=O)c2c1nc(NCCCn1ccnc1)n2Cc1cccc(Br)c1	51.2% (active)
COc1cccc(/C=N/NC(=O)C(=O)N2CCCC2)c1	-9.34%
Cc1ccc(-c2nc(CS(=O)CC(=O)NC3CCCC3)c(C)o2)cc1 (stereo unspecified)	62.6% (active)
CCOc1ccc(S(=O)(=O)N2CCCCCC2)c2ccccc12	-17.7%
COc1ccccc1NS(=O)(=O)N(C)C	-7.41%
CC1CCN(S(=O)(=O)c2ccc(S(=O)(=O)NCc3ccco3)cc2)CC1	-3.69%
c1ccc(CCC2=NCCn3cccc32)cc1	-1.03%
Cn1nc(C(F)(F)F)c(C(=O)Nc2cccc(C(F)(F)F)c2)c1SCc1ccc(Cl)cc1	-9.84%
Cc1ccc(S(=O)(=O)c2c(COC(=O)c3cccc(Cl)c3)c(-c3ccccc3)nn2C)cc1	3.59%
COc1cc(OC)c(-n2c(C)cc(C=O)c2C)cc1Cl	-6.8%
O=C(Nc1ccc(F)c(Cl)c1)C1CCN(S(=O)(=O)c2cccnc2)CC1	-7.65%
Cc1oc2nc(SCC(=O)NCc3cccnc3)nc(N)c2c1C	5.49%
C[N+]1(CCNC(=O)/C=N/O)CCCCC1	95.9% (active)
Cc1nc2cc(NC(=O)CSc3nc4c(C)cccc4cc3C#N)ccc2s1	-34.1%

Source: PubChem BioAssay AID619 (University of Pittsburgh Molecular Library Screening Center, 2007)
